Most compounds without a hit are left out; they make up all but 17% or so of the library.
DT40 TDP1 no CPT: qHTS for Inhibitors of human tyrosyl-DNA phosphodiesterase 1 (TDP1): qHTS in cells in absence of CPT. hit rate 15% among 420,000. DT40 Tdp1-/- hTDP1 cells, no CPT, ATP luminescence, 48 h. Potency, µM (series often up to 46.2 µM), inactives show top-dose activity change, negative = growth inhibition, hits mostly inhibitors; note: % is set by controls: 0 for no effect and ±100 for the full control effect; nearly all actives have a fitted effect of over 55% in size
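Readout: luminescence from CellTiter-Glo after 30 min in the dark at RT. Cells: DT40 Tdp1-/- with stable hTDP1, 400/well. Exposure: compounds alone, ≥48 hr, 37 °C.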
HepG2 tox: HepG2 cytotoxicity, counter-screen for TGF-b inhibitors. Potency, µM (top dose mostly 46.1 µM), without a hit: at the highest dose activity change, negative = cytotoxicity, hits mostly cytotoxic. hit rate 0.76% among 410,000. HepG2 CAGA-GFP viability, ATP luminescence, 18 h. AID 588856
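CellTiter-Glo luminescence gave cytotoxicity after 18 hours at 37 degrees C. The cells were HepG2 CAGA-GFP in 1% FBS DMEM, stimulated with 500 pg/mL TGF-beta after compound addition. %Activity was normalised to no-cell wells (complete cell-killing) and DMSO (no toxicity), and curves were fitted and classified.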
HT1080 IDH1KD tx: toxicity to HT-1080 IDH1 knockdown cells (counter line). hit rate 2% among 360,000. AID 686971. HT-1080 IDH1 knockdown viability, ATP luminescence, 48 h. Potency, µM (series often up to 46.1 µM), inactives show at the top dose activity, negative = toxicity, usual class: cytotoxic;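 note: 0% = DMSO wells and -100% = cell-free medium wells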
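CellTiter-Glo luminescence after 48 h compound exposure at 37 degrees C of IDH1-knockdown HT-1080 cells in 5% FBS RPMI. %Activity scaled between DMSO wells and cell-free media wells, with curves fitted and assigned curve classes.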
HT1080NT lethal: kills 2HG-producing HT-1080-NT fibrosarcoma cells; HT-1080-NT fibrosarcoma viability, CellTiter-Glo ATP luminescence, 48 h; Potency, µM (titrated, usually from 46.1 µM), for the others: at the highest dose activity, negative = less viability, hits mostly cytotoxic; hit rate 1.6% among 360,000; AID 686970;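 note: NT is the 2HG producing partner of a matched IDH1 knockdown line; 0% = DMSO-treated cells and -100% = media-only wells without cells; nearly all actives have a fitted effect of over 55% in size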
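HT-1080-NT; 750 cells/well; 5% FBS RPMI; 48 h compound, 37 degrees C; CellTiter-Glo luminescence; curve fitting and curve-class assignment.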
DT40 TDP1 CPT: DT40-hTDP1 cell growth loss with CPT; chicken DT40 Tdp1-/-;hTDP1 cells + 20 nM CPT, ATP luminescence, 48 h; Potency, µM (series often up to 46.2 µM), for inactives: top-dose activity change, negative = growth inhibition, most hits filed as inhibitors; hit rate 12% among 420,000; AID 686979; note: % is set by controls: 0 for no effect and ±100 for the full control effect; nearly all actives have a fitted effect of over 55% in size
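Cell growth measured by CellTiter-Glo luminescence after a minimum 48 h, 37 C compound exposure with 20 nM CPT in Tdp1-knockout DT40 cells stably expressing hTDP1, seeded 400/well; qHTS titration format.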
TGFb inhibitor: TGF-b pathway inhibition | HepG2 CAGA-GFP TGF-b/SMAD3 reporter, GFP fluorescence, 18 h; TGF-beta stimulated, 500 pg/mL final | Potency, µM (doses to about 46.1 µM), without a hit: at the highest dose activity, negative = inhibition, actives largely listed as inhibitors | hit rate 1.2% among 410,000 | AID 588855; note: % is set by controls: 0 for no effect and ±100 for the full control effect; nearly all actives have a fitted effect of over 65% in size
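Inhibition of TGF-beta-driven CAGA-GFP reporter expression in HEPG2 cells is measured by cellular GFP fluorescence after 18 h stimulation with 500 pg/mL recombinant TGF-beta in 1% FBS medium at 37 degrees C.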
* = called active by the depositor; ? = inconclusive; nt = no result given; [ ] = another dose, or the depositor's remark. Calls come from the whole dose curve; as a rule, active = well fitted curve in the direction sought with a large enough effect; inconclusive = small, poorly fitted or top-dose-only effect, or another doubt; inactive = no such curve, though single readings can be large; an effect the other way counts as inactive or inconclusive. Potency is the fitted concentration of half-maximal effect.

SMILES	DT40 TDP1 no CPT	HepG2 tox	HT1080 IDH1KD tx	HT1080NT lethal	DT40 TDP1 CPT	TGFb inhibitor
Cc1cn2c(=O)cc(COc3cccc(NC(=O)c4ccccc4C)c3)nc2s1	?	-2%	nt	nt	-21%	-43%
O=S(=O)(c1ccc(F)cc1)N1CCCC(c2nc(-c3ccc(F)cc3)no2)C1 (stereo not drawn)	?	-13%	10%	7%	?	4%
CCC(Oc1ccccc1OC)C(=O)Nc1ccc2c(c1)OCCO2 (stereo not drawn)	12%	6%	11%	4%	3%	-1%
CC(=O)n1c(-c2ccccc2)c(-c2ccccc2)n(C)c1=O	?	0%	-7%	-10%	-26%	1%
CN(C)CCC(=O)c1ccc(F)cc1	4.6µM*	-3%	-1%	1%	5.2µM*	-9%
[O-][n+]1cccc2ncc3cscc3c21	9%	5%	3%	1%	-2%	20%
CCOC(=O)c1noc2ncnc(NCc3ccccc3OC)c12	-16%	-20%	nt	nt	?	?
Cc1ccc(Nc2nc(N)nc(CSC(=S)N3CCOCC3)n2)c(C)c1	26µM*	-2%	-7%	0%	?	-18%
c1csc(-c2cc(N3CCCCC3)c3ccccc3n2)c1	?	-13%	-4%	2%	-25%	-1%
O=C(Cc1ccccc1)N1CCN=C1SCc1ccc([N+](=O)[O-])cc1	?	-2%	-3%	-4%	?	-6%
Cc1ccc(NC(=O)Cn2cc(C=O)c3ccccc32)cc1	-24%	-29%	0%	-15%	?	7.9µM*
O=C(OCc1ccccc1F)c1cc(S(=O)(=O)N2CCCCC2)ccc1N1CCOCC1	?	-11%	-22%	-19%	?	-3%
O=C(CCC(=O)NNC(=O)c1ccccc1[N+](=O)[O-])NCc1ccccc1	5%	-29%	15%	13%	8%	-12%
CC(=O)Nc1cccc(Oc2cnc3ccccc3n2)c1	-24%	1%	-12%	-12%	-22%	2%
C=CCn1c(O)c(C2=c3ccccc3=NC2=O)sc1=Nc1ccc(O)cc1	?	-128%	?	-4%	23µM*	?
CCCc1nc2ccc(C)cn2c1Cc1ccccc1	?	-17%	-13%	0%	?	-14%
N/C(=N\N=Cc1ccc2c(c1)OCO2)NN=Cc1ccc2c(c1)OCO2	2.3µM*	-42%	?	-12%	3.3µM*	?
CCN(CC)c1ccc(/C=C/c2cc(Cl)nc3ccccc23)cc1	16µM*	-28%	nt	nt	?	-5%
C=CCn1c(=O)/c(=C/c2ccc(Cl)cc2)s/c1=C(\C#N)c1nnc2n1CCCCC2	6.5µM*	-38%	-1%	-15%	21µM*	0%
Cc1ccccc1-c1cnc(C(O)c2ccc(Cl)c(F)c2)[nH]1 (stereo not drawn)	-23%	3.2µM*	-15%	-20%	29µM*	-21%
C=CCN(Cc1ccc(Cl)s1)C(=O)c1cc(S(=O)(=O)N2CCOCC2)ccc1F	13µM*	-28%	-11%	-3%	18µM*	?
CCN(CC)S(=O)(=O)c1cccc(NC(=O)C2SC(=Nc3ccc(C)cc3C)C(C(=O)NCC3CCCO3)=C2N)c1 (stereo not drawn)	23µM*	-4%	-20%	-1%	?	?
CC(Sc1nc(N)c2c3c(sc2n1)CSC(C)(C)C3)C(=O)Nc1ccccc1 (stereo not drawn)	13µM*	3%	-15%	-17%	18µM*	?

Bioassay records (PubChem)
